# Screens as filed in PubChem.
# This is a sample that favours compounds with a hit; in the whole collection about 4.5% have one here.
# NALP3 yeast inh = inhibitors of NALP3 inflammasome in yeast. 330,000 tested, 0.39% active. inhibition, % at 10 µM. Yeast reconstituted NLRP3/ASC/caspase-1, beta-gal luminescence, 24 h. AID 2825;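 active means inhibition of 50% or more; inactive means inhibition below 50%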
# PfHsp90 yeast 2 = growth inhibition of yeast expressing Plasmodium Hsp90; S. cerevisiae expressing PfHsp90, BacTiter-Glo ATP, 48 h; yeast lacking PDR1 and PDR3 efflux regulators; inhibition, % at 9.4 µM; 310,000 tested, 0.32% active; AID 504621;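 active means every replicate shows inhibition above about 80%, whatever the replicate mean, limit read from the data; inconclusive means mean inhibition reaches the set limit but some replicate falls short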
# tim23-1 inh = inhibits growth of tim23-1 mutant yeast. S. cerevisiae tim23-1 growth, BacTiter-Glo luminescence, 24 h. inhibition, % at 20 µM. 330,000 tested, 1.3% active. AID 463212;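 active means growth inhibition of the mutant yeast at or above 50%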;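 further: temperature-sensitive mutant grown at 25 °C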
# tim10-1 inh = growth inhibitors of tim10-1 mutant yeast; S. cerevisiae tim10-1 ts strain growth, BacTiter-Glo, 24 h; inhibition, % at 20 µM; 330,000 tested, 2.2% active;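 active means inhibition of at least 40%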;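 further: mutant grown at 25 °C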
# TIM10 inh = TIM10 yeast growth inhibition; inhibition, % at 10 µM; 330,000 tested, 1.4% active; S. cerevisiae TIM10 strain growth, BacTiter-Glo luminescence, 24 h;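 active means inhibition of 40% or more at the single tested concentration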;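 further: wild-type TIM10 isogenic control strain grown at permissive 25 °C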
# SKKanGAS inh = blocks kanamycin growth of S. pyogenes SKKanGAS strain | AID 1662 | inhibition, % at 7.5 µM | 300,000 tested, 1.3% active | BacTiter-Glo, 6 h;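 active means mean replicate score, as percent of positive control median, at least 50; inconclusive means mean below 50 but one replicate at or above 50; inactive means mean and every replicate below 50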;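 further: strain carries kanamycin resistance gene driven by streptokinase promoter and grows in 40 µg/ml kanamycin; loss of luminescence reflects streptokinase promoter inhibition or plain growth inhibition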
# tim10-1 confirm = tim10-1 yeast growth inhibition, confirmed; 7,400 tested, 56% active; AID 463213; inhibition, % at 20 µM; S. cerevisiae tim10-1 ts strain growth, BacTiter-Glo, 24 h; shares compounds with tim10-1 inh;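 active means inhibition of yeast growth at or above a set limit in either of two repeat tests at 20 µM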;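 further: tim10-1 mutant grown at permissive 25 °C to find synthetic lethal compounds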
# TIM10 conf = confirmation of TIM10 yeast growth inhibitors. shares compounds with TIM10 inh. S. cerevisiae tim10 strain growth, BacTiter-Glo luminescence, 24 h. inhibition, % at 10 µM. 4,600 tested, 63% active. AID 463215;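 active means inhibition of yeast growth at or above a set limit in either of two replicates at 10 µM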; further: this counterscreen used the strain with wild-type TIM10
# Hits are given with their value; 0 = inactive; ? = inconclusive; - = no result shown.
SMILES,NALP3 yeast inh,PfHsp90 yeast 2,tim23-1 inh,tim10-1 inh,TIM10 inh,SKKanGAS inh,tim10-1 confirm,TIM10 conf
O=C(COc1ccccc1Cl)N1CCN(c2ccc([N+](=O)[O-])c(N3CCCCC3)c2)CC1,0,0,0,0,0,0,-,-
O=C(/C=C/c1cccc([N+](=O)[O-])c1)c1ccc2c(c1)OCCO2,0,0,0,41,47,0,50,47
COc1cc(OC)c(C(=O)OCC(=O)Nc2ccc(N3CCOCC3)cc2)cc1OC,0,0,0,0,0,-,-,-
O=C1c2ccccc2C(Nc2ccc3c(c2)OCCO3)N1Cc1ccccc1 (centres undefined),0,0,0,0,0,0,0,-
Cc1noc(C)c1CCC(=O)Nc1c(C(C)C)cccc1C(C)C,0,0,0,0,0,-,-,-
CC(=O)c1ccc(NC(=O)c2ccc([N+](=O)[O-])o2)cc1,0,0,0,57,81,0,43,90
O=C(COC(=O)/C=C/c1ccc(OC(F)F)cc1)NC1CCCC1,0,0,0,0,0,-,-,-
CCN1CCN(c2cc3c(nn2)Oc2ccccc2N3C)CC1,0,0,0,44.2,77.3,0,56.7,71.1
CCOC(=O)Cn1nc(C)cc1NC(=O)c1cccnc1,0,0,0,0,0,0,-,-
CN(C)CC(C(=O)c1ccccc1)c1ccccc1 (centres undefined),0,0,0,50,51,0,57,60
COc1ccc(C(=O)Nc2ccc(S(=O)(=O)N3CCCCC3)cc2)cc1OC,0,0,0,49,60,0,33,0
COc1ccc(/C=C/C(=O)c2ccc3c(c2)OCCO3)cc1[N+](=O)[O-],0,0,0,43,44,0,0,40
CC(=O)c1cccc(NC(=O)C(C)OC(=O)C2CCC2)c1 (centres undefined),0,0,0,0,0,0,-,-
O=S(=O)(c1ccccc1)c1ccc(NCc2ccco2)cc1,0,0,0,43,42,0,38,39
CC(=N)c1c(O)c2ccccc2oc1=O,0,0,0,0,0,0,-,-
Cc1ccc(/C(N)=N/OC(=O)c2ccc3c(c2)OCO3)cc1,0,0,0,55.8,63.1,0,51.5,0
NC(=O)c1ccccc1NC(=O)/C=C/c1ccc(Cl)cc1,0,0,0,0,0,0,-,-
O=C(COC(=O)c1ccc[nH]c1=O)Nc1cc(S(=O)(=O)N2CCCCCC2)ccc1Cl,0,-,0,0,0,-,-,-
Cc1nn(C(C)(C)C)c(OC(=O)c2ccc(Br)o2)c1Sc1ccccc1,0,0,0,41.2,40.7,0,36.1,36.0
CC1CCCCN1S(=O)(=O)c1ccc(C(=O)N(CCCN(C)C)c2nc3ccc(Br)cc3s2)cc1 (centres undefined),0,0,0,0,0,0,-,0
COc1ccc(C2=NN(C(=S)Nc3ccccc3)C(c3ccccc3)C2)cc1 (centres undefined),0,0,0,0,0,0,-,-
Oc1ccccc1-c1nc(NCCN2CCOCC2)c2ccccc2n1,0,0,0,52,50,0,40,32
CCOC(=O)CSCC(=O)N1N=C(c2cccs2)CC1c1ccc(F)cc1 (centres undefined),0,0,0,46.5,40.8,0,33.8,0
O=C(COC(=O)/C=C/c1ccc(C(F)(F)F)cc1)NCC1CCCCC1,0,0,0,0,0,0,-,-
Nc1nn2cc(-c3ccccc3)nc2c2ccccc12,0,-,0,56.5,56.3,0,52.8,48.8
SMILES,NALP3 yeast inh,PfHsp90 yeast 2,tim23-1 inh,tim10-1 inh,TIM10 inh,SKKanGAS inh,tim10-1 confirm,TIM10 conf
O=C(CCCN1C(=O)/C(=C/c2ccccc2Cl)SC1=S)NCCCN1CCOCC1,0,0,0,44.1,43.5,0,41.1,46.2
Cc1ccc(C)c(NC(=S)NNC(=O)c2csc3c2CCCC3)c1,0,0,0,0,0,0,-,-
COc1cccc(/C=N/NC(=O)C[n+]2ccccc2)c1O,0,0,0,0,0,0,-,-
CC(C)c1ccc(N2C(=O)CC(Sc3nc4ccccc4o3)C2=O)cc1 (centres undefined),0,-,0,52,53,0,46,41
Cc1cc(Cl)ccc1OCC(=O)Nc1nc(-c2cccs2)cs1,0,0,0,48.8,43.5,0,40.7,0
O=C(Nc1ccccc1)C1CC2CCC1C2 (centres undefined),0,0,0,0,0,0,-,-
CC(C)Oc1ccc(S(=O)(=O)N2CCOCC2)cc1NC(=O)c1cccc(S(=O)(=O)N2CCCC2)c1,-,0,-,-,-,-,-,-
Clc1ccc2c(N/N=C/c3cccnc3)ccnc2c1,0,0,0,51,71,0,57,79
O=c1c2ccccc2nc(/C=C/c2ccc([N+](=O)[O-])o2)n1CCCO,0,0,0,86.2,58.8,49.9,83.0,0
O=C(CS(=O)(=O)c1ccc(F)cc1)NCCS(=O)(=O)c1ccccc1,0,0,0,0,0,0,-,-
N#Cc1sc2nc(-c3cccs3)cc(-c3ccc(Cl)cc3)c2c1N,0,0,0,0,0,0,-,-
CC1CN(c2nc3c(c(=O)n(Cc4ccc(Cl)c(Cl)c4)c(=O)n3C)n2C)CC(C)O1 (centres undefined),0,0,0,48.8,45.2,0,43.5,33.4
CCn1c(=O)c(C(=O)Nc2ccccc2)c(O)c2ccccc21,0,0,0,0,0,0,-,-
CCOC(=O)N1CCN(C(=O)CN2C(=O)NC(C)(c3ccc4ccccc4c3)C2=O)CC1 (centres undefined),0,-,0,0,0,-,-,-
O=S(=O)(NCCNc1ncc(C(F)(F)F)cc1Cl)C(F)(F)F,0,0,0,54.7,44.7,0,45.6,0
CN(CC(=O)Nc1ccc(Cl)c(C(F)(F)F)c1)C(=O)C1(c2ccccc2)CC1,0,-,0,0,0,0,-,-
CC(C)c1ccc(N2C(=O)CC(Sc3ncn[nH]3)C2=O)cc1 (centres undefined),0,0,0,46,69,0,52,62
S=C(NCc1cccs1)Nc1cccc(Cl)c1,0,-,0,45.3,47.4,0,33.5,43.2
O=C(Nc1ccc(Cl)cc1Cl)c1cccc(N2C(=O)C=CC2=O)c1,0,107.4,0,59.2,94.9,0,96.2,99.8
O=[N+]([O-])c1ccc(C2=NCCO2)cc1,0,0,0,0,0,0,-,-
O=C(Nc1ccc(OCC(F)(F)C(F)F)c(C(F)(F)F)c1)c1ccc(Cl)cc1,0,0,0,53,58,92,35,0
CN(CC(=O)Nc1ccc(F)c(F)c1F)C(=O)CCc1nc2sc3c(c2c(=O)[nH]1)CCCC3,0,0,0,0,0,0,-,-
Nc1nc(COC(=O)C2CC(=O)N(Cc3ccccc3Cl)C2)nc(Nc2ccccc2)n1 (centres undefined),0,0,0,0,0,-,-,-
